From PubChem BioAssay (NCATS)
Results filed as inconclusive are left out. The source made the active and inactive calls. The call rests on the fitted dose curve; in most records, active means well fitted curve in the direction sought with a large enough effect; inconclusive means small, poorly fitted or top-dose-only effect, or another doubt; inactive means no such curve, though single readings can be large; an effect the other way counts as inactive or inconclusive.

What was measured:
[1] = molecular target: Aldehyde dehydrogenase, mitochondrial (Homo sapiens) (UniProt P05091); assay: qHTS for Inhibitors of the Aldehyde Dehydrogenase Family (ALDH2) Primary screen (AID 2061308); further: nearly all actives have a fitted effect of over 55% in size
[2] = molecular target: Retinaldehyde dehydrogenase 3 (Homo sapiens) (UniProt P47895); assay: qHTS for Inhibitors of the Aldehyde Dehydrogenase Family (ALDH1A3) Validation screen (AID 2061312); further: nearly all actives have a fitted effect of over 45% in size
[3] = molecular target: Retinaldehyde dehydrogenase 3 (Homo sapiens) (UniProt P47895); assay: qHTS for Inhibitors of the Aldehyde Dehydrogenase Family (ALDH1A3) Primary screen (AID 2061315)
[4] = BET inhibitor-based combinations targeting novel dependencies in MECOM-rearranged (r) AML: SET-2 cell line (AID 2202231); details: SET-2 AML cells viability, CellTiter-Glo luminescence, 48 h; viability: hits give low values, concentration not given here; further: potency means the concentration at half of the fitted maximal effect; nearly all actives have a fitted effect of over 35% in size
In short: (§1)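 Readout: CellTiter-Glo luminescence. Exposure: 48 h, 11 concentrations, 500 cells/well. Metric: AUC and within-line Z-AUC after DMSO/empty-well normalization.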

[5] = BET inhibitor-based combinations targeting novel dependencies in MECOM-rearranged (r) AML: OCI-AML3 cell line (AID 2202232); details: Potency: OCI-AML3 viability; further: potency means the concentration at half of the fitted maximal effect; nearly all actives have a fitted effect of over 35% in size
In short: as §1

[6] = BET inhibitor-based combinations targeting novel dependencies in MECOM-rearranged (r) AML: MV-4-11 cell line (AID 2202233); further: potency means the concentration at half of the fitted maximal effect; nearly all actives have a fitted effect of over 45% in size
In short: (§2)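 Seeding density was 500 cells/well, and drug exposure lasted 48 hr under standard culture conditions. Read-out used CellTiter-Glo reagent with a 15 min room-temperature incubation before luminescence measurement; AUC and Z-AUC summarize the normalized responses.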

[7] = BET inhibitor-based combinations targeting novel dependencies in MECOM-rearranged (r) AML: HNT-34 cell line (AID 2202234); further: potency means the concentration at half of the fitted maximal effect; nearly all actives have a fitted effect of over 35% in size
In short: as §2

[8] = BET inhibitor-based combinations targeting novel dependencies in MECOM-rearranged (r) AML: UCSD-AML1 cell line (AID 2202235); further: nearly all actives have a fitted effect of over 40% in size; further: potency means the concentration at half of the fitted maximal effect
In short: as §2

[9] = BET inhibitor-based combinations targeting novel dependencies in MECOM-rearranged (r) AML: AML-191 cell line (AID 2202236; further: potency means the concentration at half of the fitted maximal effect; nearly all actives have a fitted effect of over 35% in size)
In short: as §1

[10] = BET inhibitor-based combinations targeting novel dependencies in MECOM-rearranged (r) AML: AML-194 cell line (AID 2202237; further: potency means the concentration at half of the fitted maximal effect; nearly all actives have a fitted effect of over 40% in size)
In short: as §1

Measured: Potency

CC(C)[C@@](C)(O)[C@@H]1CN(c2nc(-c3[nH]nc4ncccc34)c(F)cc2Cl)CCN1
inactive: [1] | [2] | [3]

Cc1ccc(C(=O)N(CCCN)C(c2nc3cc(Cl)ccc3c(=O)n2Cc2ccccc2)C(C)C)cc1 (stereo not drawn)
inactive: [1] | [2] | [3]

N#CC(CCCN1CCC(O)(c2ccc(Cl)cc2)CC1)(c1ccccc1)c1ccccc1
inactive: [1] | [2] | [3]

C[C@@H](NC(=O)C(=O)c1c[nH]c2ccc([N+](=O)[O-])cc12)c1ccccc1
inactive: [1] | [2] | [3]

COc1ccccc1OCCNCC(O)CCOc1cccc2[nH]c3ccccc3c12 (stereo not drawn)
inactive: [1] | [2] | [3]

Cc1cc(C)cc(-c2cnc3cc(Cl)c(-c4cccc(O)c4)cc3c2OCCCN)c1
inactive: [1] | [2] | [3]

CCOC(=O)[C@@H](N)Cc1ccc(-c2cc(O[C@H](c3ccc(Cl)cc3-n3ccc(C)n3)C(F)(F)F)nc(N)n2)cc1
inactive: [1] | [2] | [3] | [8]
active: [4] 26.3 µM | [5] 11.8 µM | [6] 9.34 µM | [7] 23.5 µM | [9] 23.5 µM | [10] 26.3 µM

OC(CNCCc1c[nH]c2ccccc12)Cn1c2ccccc2c2ccccc21 (stereo not drawn)
inactive: [1] | [2] | [3]

NC(=O)C(CCC(F)(F)F)N(Cc1ccc(-c2ncon2)cc1F)S(=O)(=O)c1ccc(Cl)cc1 (stereo not drawn)
inactive: [1] | [2] | [3]

CN(C)CCN(Cc1ccccc1)C(=O)c1cc(-c2ccc(F)cc2)n2nc(C(C)(C)C)cc2n1
inactive: [1] | [2] | [3]

Cc1ccc2nc(NC(=O)CSc3nc4c(c(=O)n3-c3ccc(F)cc3)SCC4)sc2c1
inactive: [1] | [2] | [3]

CCOc1cc(C(C)(C)C)ccc1C1=NC(C)(c2ccc(Cl)cc2)C(C)(c2ccc(Cl)cc2)N1C(=O)N1CCN(CCCS(C)(=O)=O)CC1 (stereo not drawn)
inactive: [1] | [2] | [3]

Cc1ccc(C(=O)N(CCCN)C(c2oc3cc(Cl)ccc3c(=O)c2Cc2ccccc2)C(C)C)cc1 (stereo not drawn)
inactive: [1] | [2] | [3]

CC(=O)OCC(=O)[C@@]1(O)[C@H](C)C[C@H]2[C@@H]3CCC4=CC(=O)C=C[C@]4(C)[C@@]3(F)[C@@H](O)C[C@@]21C
inactive: [1] | [2] | [3]

CCc1cc2c(cc1CC)CC(NCC(O)c1ccc(O)c3[nH]c(=O)ccc13)C2 (stereo not drawn)
inactive: [1] | [2] | [3]

COC(C)(C)CCn1nc(Nc2c(C)cccc2C)c2cnc(Nc3ccc(OCCN4CCCC4)c(F)c3)nc21
inactive: [1] | [2] | [3]
active: [4] 18.6 µM | [5] 20.9 µM | [6] 5.25 µM | [7] 0.0661 µM | [8] 9.34 µM | [9] 14.8 µM | [10] 14.8 µM

Cc1cn(-c2cc(NC(=O)c3ccc(C)c(Nc4nccc(-c5cnccn5)n4)c3)cc(C(F)(F)F)c2)cn1
inactive: [1] | [2] | [3]

O=C(Nc1ncc(SCCN2CCCC2)s1)C1(c2ccc(S(=O)(=O)C3CC3)cc2)CC1C1CCCCC1 (stereo not drawn)
inactive: [1] | [2] | [3]

COc1c(Nc2ncc(Cl)c(N[C@H]3[C@@H](C(N)=O)[C@@H]4C=C[C@H]3C4)n2)ccc2c1CC[C@@H](N1CCOCC1)CC2
inactive: [1] | [2] | [3]

C[C@@H]1C[C@H]2[C@@H]3C[C@H](F)C4=CC(=O)C=C[C@]4(C)[C@@]3(F)[C@@H](O)C[C@]2(C)[C@@]1(O)C(=O)CO
inactive: [1] | [2] | [3]

COc1cc2c(cc1-c1c(C)noc1C)ncc1[nH]c(=O)n(C(C)c3ccccn3)c12 (stereo not drawn)
inactive: [1] | [2] | [3]

C=C[C@H]1CN2CC[C@H]1C[C@H]2[C@H](O)c1ccnc2ccc(OC)cc12
inactive: [1] | [2] | [3]

NC(=O)c1nc(Nc2ccccc2)sc1NC(=O)C1CCCCC1
inactive: [1] | [2] | [3]

OC1CCC(Nc2ncc3nc(Nc4c(F)cc(F)cc4F)n([C@H]4CCOC4)c3n2)CC1 (stereo partly drawn)
inactive: [1] | [2] | [3]

CN(C)C(CCOc1cccc2ccccc12)c1ccccc1 (stereo not drawn)
inactive: [1] | [2] | [3]

Cc1cc(C)c(Nc2ccnc(Nc3ccc(C#N)cc3)n2)c(C)c1
inactive: [1] | [2] | [3]

Cc1nc(Nc2cnn(C3CCNCC3)c2)nc2c1N(C)C(=O)c1cc3ccccc3cc1N2C
inactive: [1] | [2] | [3]

CCCC1(CCC)CCC2(CCN(CCCN(CC)CC)C2)CC1
active: [4] 5.9 µM | [5] 7.42 µM | [6] 6.61 µM | [7] 4.68 µM | [8] 8.33 µM | [9] 9.34 µM | [10] 9.34 µM
inactive: [1] | [2] | [3]

CC(=O)OC12COC1CC(O)C1(C)C(=O)C(O)C3=C(C)C(OC(=O)C(O)C(NC(=O)OC(C)(C)C)c4ccccc4)CC(O)(C(OC(=O)c4ccccc4)C21)C3(C)C (stereo not drawn)
inactive: [1] | [2] | [3]
